Reference: the supplement of paper PMC10849652
Of roughly 7,900 targets only a part is listed; those with a hit were picked by preference. About 0.6% of all pairs of compound and target were hits. A number with no mark means an inactive call.

How the values were obtained:
Experiment in all cases: log2 fold change, soluble protein after heating vs DMSO (PISA); higher = thermal stabilisation; K562 cells, 10 uM, 30 min; active = over 0.2 and 3.5 SD of the protein, either way, in both replicates (recomputed)
bafetinib = compound: Cc1ccc(NC(=O)c2ccc(CN3CC[C@H](N(C)C)C3)c(C(F)(F)F)c2)cc1Nc1nccc(-c2cncnc2)n1 [bafetinib]
How it was run: (§1)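 Quantification of soluble protein used TMTpro 16plex LC-MS/MS, with channel sums equalised. Samples were the supernatant after 21,000xg for 90 min of pooled aliquots from K562 cells (2×10^6 cells/mL) treated with 10 μM compound for 30 min, heated for 3 min over 48°C-58°C, and extracted in PBS with 0.5% NP-40 at 4°C. Values, from duplicates, describe thermal stability against control samples on a log2 fold-change scale.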

[1] = compound: Cc1cccc(CC(=O)N2CCc3c2ccc(-c2cn(C)c4ncnc(N)c24)c3F)n1
How it was run: as §1

nilotinib = compound: Cc1cn(-c2cc(NC(=O)c3ccc(C)c(Nc4nccc(-c5cccnc5)n4)c3)cc(C(F)(F)F)c2)cn1 [nilotinib]
How it was run: as §1

[2] = compound: Cc1nc(Nc2n[nH]c3c2CN(C(=O)N[C@H](CN(C)C)c2ccccc2)C3(C)C)c2sccc2n1
How it was run: as §1

[3] = compound: Cc1ncc(-c2ccnc(Nc3ccc(S(C)(=O)=O)cc3)n2)n1C(C)C
How it was run: as §1

[4] = compound: Cn1cc(-c2ccc3c(c2)CCN3C(=O)Cc2cccc(C(F)(F)F)c2)c2c(N)ncnc21
How it was run: as §1

[5] = compound: Cn1cc(-c2ccc3nnc(C(F)(F)c4ccc5ncccc5c4)n3n2)cn1
How it was run: as §1

tipifarnib = compound: Cn1cncc1[C@@](N)(c1ccc(Cl)cc1)c1ccc2c(c1)c(-c1cccc(Cl)c1)cc(=O)n2C [tipifarnib]
How it was run: as §1

mubritinib = compound: FC(F)(F)c1ccc(/C=C/c2nc(COc3ccc(CCCCn4ccnn4)cc3)co2)cc1 [mubritinib]
How it was run: as §1

dasatinib = compound: Cc1nc(Nc2ncc(C(=O)Nc3c(C)cccc3Cl)s2)cc(N2CCN(CCO)CC2)n1 [dasatinib]
How it was run: as §1

Chain of UniProt Q9Y5W9 (Q9Y5W9 whole entry, looked up): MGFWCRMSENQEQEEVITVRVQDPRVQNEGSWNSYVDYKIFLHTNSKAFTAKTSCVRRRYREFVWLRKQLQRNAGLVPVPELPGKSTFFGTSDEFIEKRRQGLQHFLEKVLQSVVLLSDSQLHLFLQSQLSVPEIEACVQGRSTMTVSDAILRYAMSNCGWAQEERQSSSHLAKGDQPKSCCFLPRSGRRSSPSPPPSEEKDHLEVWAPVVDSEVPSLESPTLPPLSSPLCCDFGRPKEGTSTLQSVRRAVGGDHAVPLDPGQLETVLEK
Chain of UniProt Q96BW9 (Q96BW9 whole entry, looked up): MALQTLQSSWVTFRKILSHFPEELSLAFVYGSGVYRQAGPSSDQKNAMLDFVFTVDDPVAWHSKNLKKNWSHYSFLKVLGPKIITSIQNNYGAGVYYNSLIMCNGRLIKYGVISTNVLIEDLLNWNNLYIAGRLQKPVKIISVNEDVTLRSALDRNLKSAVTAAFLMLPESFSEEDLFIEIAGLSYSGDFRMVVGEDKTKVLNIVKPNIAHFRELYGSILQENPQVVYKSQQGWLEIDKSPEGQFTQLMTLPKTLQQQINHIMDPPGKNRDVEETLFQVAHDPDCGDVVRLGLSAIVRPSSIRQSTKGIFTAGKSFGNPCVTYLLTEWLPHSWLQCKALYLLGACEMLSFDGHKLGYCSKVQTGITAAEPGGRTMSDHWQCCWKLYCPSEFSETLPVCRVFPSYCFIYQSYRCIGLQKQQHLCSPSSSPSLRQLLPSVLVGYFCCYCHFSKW
Chain of UniProt P12931 (P12931 whole entry, looked up): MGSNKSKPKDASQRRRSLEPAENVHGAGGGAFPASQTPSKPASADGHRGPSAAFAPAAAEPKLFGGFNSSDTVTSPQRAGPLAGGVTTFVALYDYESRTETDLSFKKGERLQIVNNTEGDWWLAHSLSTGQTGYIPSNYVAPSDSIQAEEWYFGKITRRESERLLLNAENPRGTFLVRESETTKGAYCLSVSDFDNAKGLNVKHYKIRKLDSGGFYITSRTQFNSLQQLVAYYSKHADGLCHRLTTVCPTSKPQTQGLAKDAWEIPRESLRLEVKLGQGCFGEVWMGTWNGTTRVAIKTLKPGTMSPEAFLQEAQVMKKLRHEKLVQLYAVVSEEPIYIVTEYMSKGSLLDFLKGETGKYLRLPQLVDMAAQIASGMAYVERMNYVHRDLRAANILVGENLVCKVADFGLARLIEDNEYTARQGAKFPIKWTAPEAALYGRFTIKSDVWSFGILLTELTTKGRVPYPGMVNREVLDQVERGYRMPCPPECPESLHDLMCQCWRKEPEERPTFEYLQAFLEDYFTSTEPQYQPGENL
Chain of UniProt Q8IWA5 (Q8IWA5 whole entry, looked up): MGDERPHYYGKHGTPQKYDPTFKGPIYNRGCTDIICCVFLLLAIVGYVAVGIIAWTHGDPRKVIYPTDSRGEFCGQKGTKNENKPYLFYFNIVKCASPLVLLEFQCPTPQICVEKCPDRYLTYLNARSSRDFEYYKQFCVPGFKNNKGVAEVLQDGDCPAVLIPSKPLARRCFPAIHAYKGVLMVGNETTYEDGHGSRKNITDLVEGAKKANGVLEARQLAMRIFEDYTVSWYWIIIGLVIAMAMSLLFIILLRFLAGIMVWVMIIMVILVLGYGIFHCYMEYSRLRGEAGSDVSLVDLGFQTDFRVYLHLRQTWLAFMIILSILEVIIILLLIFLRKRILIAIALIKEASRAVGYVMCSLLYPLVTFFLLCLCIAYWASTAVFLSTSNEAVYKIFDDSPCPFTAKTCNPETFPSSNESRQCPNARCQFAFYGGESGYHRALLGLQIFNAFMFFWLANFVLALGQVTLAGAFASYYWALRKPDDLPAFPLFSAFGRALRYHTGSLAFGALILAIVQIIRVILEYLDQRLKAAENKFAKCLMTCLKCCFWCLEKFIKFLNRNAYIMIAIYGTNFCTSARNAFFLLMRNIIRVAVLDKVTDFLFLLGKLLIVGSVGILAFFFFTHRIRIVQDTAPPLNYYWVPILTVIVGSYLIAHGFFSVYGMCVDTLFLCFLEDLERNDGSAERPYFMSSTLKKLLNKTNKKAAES
Chain of UniProt Q9NVC3 (Q9NVC3 whole entry, looked up): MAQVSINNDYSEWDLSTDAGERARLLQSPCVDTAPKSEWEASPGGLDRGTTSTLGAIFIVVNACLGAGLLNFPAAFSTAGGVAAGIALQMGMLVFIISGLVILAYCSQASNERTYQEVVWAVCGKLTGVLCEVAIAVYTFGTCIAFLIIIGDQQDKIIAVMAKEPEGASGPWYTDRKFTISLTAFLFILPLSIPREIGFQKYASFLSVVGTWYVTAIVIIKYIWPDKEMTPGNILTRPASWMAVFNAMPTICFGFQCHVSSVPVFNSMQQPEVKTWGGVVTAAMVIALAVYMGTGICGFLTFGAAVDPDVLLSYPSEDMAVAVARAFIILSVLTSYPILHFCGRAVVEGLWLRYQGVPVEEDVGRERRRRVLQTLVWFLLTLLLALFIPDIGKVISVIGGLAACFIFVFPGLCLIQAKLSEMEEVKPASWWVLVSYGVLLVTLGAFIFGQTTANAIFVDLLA
Chain of UniProt Q8N1F8 (Q8N1F8 whole entry, looked up): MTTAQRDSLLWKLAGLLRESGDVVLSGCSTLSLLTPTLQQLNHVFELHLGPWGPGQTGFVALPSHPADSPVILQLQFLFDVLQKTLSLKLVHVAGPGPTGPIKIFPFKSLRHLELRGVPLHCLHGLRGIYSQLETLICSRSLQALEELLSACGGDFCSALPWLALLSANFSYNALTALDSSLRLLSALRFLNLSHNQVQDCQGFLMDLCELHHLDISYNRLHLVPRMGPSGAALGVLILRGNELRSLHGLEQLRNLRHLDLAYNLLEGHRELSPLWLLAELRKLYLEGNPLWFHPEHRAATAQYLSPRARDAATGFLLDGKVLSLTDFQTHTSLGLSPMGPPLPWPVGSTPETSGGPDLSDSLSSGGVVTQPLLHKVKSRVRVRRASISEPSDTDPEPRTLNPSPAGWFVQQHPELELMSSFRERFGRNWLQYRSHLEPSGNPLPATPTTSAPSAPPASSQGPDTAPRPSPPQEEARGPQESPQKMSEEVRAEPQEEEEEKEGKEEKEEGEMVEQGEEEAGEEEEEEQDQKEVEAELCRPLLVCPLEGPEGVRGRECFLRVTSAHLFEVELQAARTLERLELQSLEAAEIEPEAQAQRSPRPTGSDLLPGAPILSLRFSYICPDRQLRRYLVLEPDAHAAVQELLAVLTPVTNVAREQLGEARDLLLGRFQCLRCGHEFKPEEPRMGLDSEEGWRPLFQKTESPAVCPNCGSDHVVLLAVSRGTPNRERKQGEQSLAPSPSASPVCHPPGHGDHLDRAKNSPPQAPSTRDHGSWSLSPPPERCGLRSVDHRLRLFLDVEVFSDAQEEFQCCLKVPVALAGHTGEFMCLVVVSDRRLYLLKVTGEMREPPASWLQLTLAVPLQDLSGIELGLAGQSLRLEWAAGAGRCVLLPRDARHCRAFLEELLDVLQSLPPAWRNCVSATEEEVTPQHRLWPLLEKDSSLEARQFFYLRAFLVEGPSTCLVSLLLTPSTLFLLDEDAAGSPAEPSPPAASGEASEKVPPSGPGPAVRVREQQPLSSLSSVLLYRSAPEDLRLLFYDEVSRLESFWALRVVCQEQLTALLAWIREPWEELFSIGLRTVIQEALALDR
Chain of UniProt O00506 (O00506 whole entry, looked up): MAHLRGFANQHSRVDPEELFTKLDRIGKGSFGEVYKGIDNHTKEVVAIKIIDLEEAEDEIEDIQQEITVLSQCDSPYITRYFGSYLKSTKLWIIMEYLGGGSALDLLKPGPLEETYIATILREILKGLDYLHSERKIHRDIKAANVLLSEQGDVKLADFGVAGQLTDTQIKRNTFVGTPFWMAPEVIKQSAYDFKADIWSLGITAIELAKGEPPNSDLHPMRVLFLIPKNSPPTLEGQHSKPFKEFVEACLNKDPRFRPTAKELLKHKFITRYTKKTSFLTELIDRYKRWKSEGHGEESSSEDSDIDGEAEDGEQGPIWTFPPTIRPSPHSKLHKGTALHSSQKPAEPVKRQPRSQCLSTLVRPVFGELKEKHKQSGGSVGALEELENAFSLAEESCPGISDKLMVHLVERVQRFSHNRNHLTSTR
Chain of UniProt Q8WUH2 (Q8WUH2 whole entry, looked up): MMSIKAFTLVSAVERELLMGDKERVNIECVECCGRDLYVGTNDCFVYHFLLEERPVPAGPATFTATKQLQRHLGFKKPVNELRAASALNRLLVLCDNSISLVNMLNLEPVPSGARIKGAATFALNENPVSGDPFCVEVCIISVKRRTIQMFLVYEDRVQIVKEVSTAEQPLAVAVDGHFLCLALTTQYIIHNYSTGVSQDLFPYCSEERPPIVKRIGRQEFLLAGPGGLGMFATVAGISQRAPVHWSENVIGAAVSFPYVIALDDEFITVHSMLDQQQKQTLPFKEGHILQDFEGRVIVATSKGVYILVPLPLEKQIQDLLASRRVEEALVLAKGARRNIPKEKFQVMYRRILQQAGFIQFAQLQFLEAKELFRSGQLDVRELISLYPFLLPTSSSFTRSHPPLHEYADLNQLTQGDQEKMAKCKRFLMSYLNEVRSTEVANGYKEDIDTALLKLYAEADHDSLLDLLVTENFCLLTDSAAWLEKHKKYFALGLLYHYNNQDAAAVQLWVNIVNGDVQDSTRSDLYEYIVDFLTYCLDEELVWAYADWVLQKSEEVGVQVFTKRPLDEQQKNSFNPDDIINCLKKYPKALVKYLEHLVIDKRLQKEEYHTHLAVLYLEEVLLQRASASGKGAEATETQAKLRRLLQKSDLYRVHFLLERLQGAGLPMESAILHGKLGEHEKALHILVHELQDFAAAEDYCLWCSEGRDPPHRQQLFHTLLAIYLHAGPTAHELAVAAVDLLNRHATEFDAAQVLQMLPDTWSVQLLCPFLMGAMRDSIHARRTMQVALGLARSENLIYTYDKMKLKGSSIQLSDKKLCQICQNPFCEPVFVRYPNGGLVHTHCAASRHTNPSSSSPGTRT

Target | log2 fold change (bafetinib) | log2 fold change [1] | log2 fold change (nilotinib) | log2 fold change [2] | log2 fold change [3] | log2 fold change [4] | log2 fold change [5] | log2 fold change (tipifarnib) | log2 fold change (mubritinib) | log2 fold change (dasatinib)
SRC isoform 2 (UniProt P12931) | -0.054 | -0.037 | -0.041 | -0.499 | -0.136 | 0.008 | -0.163 | 0.005 | 0.031 | –
SLC44A2 isoform 2 (UniProt Q8IWA5) | 0.058 | -0.053 | 0.13 | 0.008 | 0.068 | 0.084 | -0.076 | – | 0.045 | 0.064
TAMM41 isoform 3 (UniProt Q96BW9) | -0.278 (active) | -0.041 | -0.112 | -0.005 | 0.026 | 0.037 | 0.028 | -0.043 | -0.044 | -0.108
TGFBRAP1 (UniProt Q8WUH2) | -0.05 | 0.482 (active) | -0.122 | -0.125 | 0.091 | -0.151 | -0.16 | 0.032 | 0.053 | -0.153
SYNE2 isoform 2 (UniProt Q8WXH0) | -0.008 | 0.031 | -0.115 | 0.006 | -0.069 | 0.153 | 0.027 | -0.029 | 0.233 | -0.019
TCOF1 isoform 4 (UniProt Q13428) | -0.037 | -0.012 | -0.022 | 0.045 | -0.034 | -0.046 | -0.014 | 0.022 | 0.025 | 0.048
TARS2 (UniProt Q9BW92) | -0.081 | 0.114 | -0.094 | -0.003 | 0 | 0.084 | 0.022 | -0.119 | 0.013 | -0.055
SNX11 (UniProt Q9Y5W9) | -0.259 | 0.081 | -0.033 | -0.108 | -0.44 (active) | 0.077 | 0.002 | 0.178 | -0.015 | -0.022
TGFBR1 isoform 2 (UniProt P36897) | -0.009 | -0.052 | -0.049 | -0.018 | 0.007 | -0.046 | 0.001 | 0.017 | -0.113 | –
SPIRE1 (UniProt Q08AE8) | -0.06 | -0.194 | 0.007 | 0.063 | -0.046 | -0.155 | -0.026 | – | 0.098 | –
SLC38A7 (UniProt Q9NVC3) | -0.142 | 0.016 | 0.05 | -0.023 | -0.053 | -0.005 | 0.084 | 0.056 | -0.007 | –
SNX9 (UniProt Q9Y5X1) | -0.015 | 0.03 | -0.06 | -0.064 | 0.006 | -0.023 | -0.008 | -0.013 | 0.009 | -0.131
SLC25A39 (UniProt Q9BZJ4) | -0.182 | -0.397 | -0.136 | -0.119 | 0.035 | 0.081 | 0.092 | 0.009 | 0.104 | -0.035
STK25 (UniProt O00506) | -0.015 | -0.055 | -0.083 | 0.257 (active) | -0.033 | 0.008 | 0.007 | 0.042 | -0.013 | -0.133
TBC1D9B (UniProt Q66K14) | -0.262 | -0.042 | -0.055 | 0.053 | -0.034 | 0.07 | -0.06 | 0.019 | 0.203 | -0.156
STK11IP (UniProt Q8N1F8) | -0.06 | 0.111 | -0.081 | 0.058 | 0.051 | -0.068 | – | 0.034 | -0.071 | -0.19
